{
  "source": "ChEMBL document CHEMBL3988442",
  "about": "“University of Dundee, Small-Polar-MMV Screening Library” (2021)",
  "note": "Hit rate of the full screen: of about 69,000 compounds, about 950 (1.4%) showed an effect of 50% or more. For the sample, strong results were picked, then their nearest neighbours and some compounds at random.",
  "data": [
    {"tested_on": "Mycobacterium tuberculosis", "test": "Cornell M. t heat shock assay; note: in the data most compounds retested in dose-response had high values", "assay_type": "functional, organism-based", "design": "dose or concentration left out as unconfirmed", "units": {"Percent Effect": "%"}, "values": [
      {"smiles": "CN1CCN(Cn2nc(-c3cccs3)ccc2=O)CC1", "Percent Effect": 6.699},
      {"smiles": "CCCN1CCN(C(=O)Cn2nc(C(F)(F)F)c(Br)c2C2CC2)CC1", "Percent Effect": -16.27},
      {"smiles": "O=C(O)C(F)(F)F.c1cc(CN2CCO[C@H]3[C@H](OCC4CCOCC4)CC[C@@H]32)co1", "Percent Effect": 4.016},
      {"smiles": "Cc1noc(C)c1CN1CCO[C@H]2CN(C(=O)N3CCCC3)C[C@H]21.O=C(O)C(F)(F)F", "Percent Effect": -20.16},
      {"smiles": "CNCC(=O)N1CCCC(c2nccnc2Oc2cccc(F)c2)C1.Cl", "note": "(stereo not drawn)", "Percent Effect": -3.012},
      {"smiles": "CC(C)n1c2ccccc2c2c1cc(C(=O)N(C)C)n2C(=O)N(C)C", "Percent Effect": 11.26},
      {"smiles": "COCc1ncn2c1CN(C(=O)c1cccc3cccnc13)CC2.O=C(O)C(F)(F)F", "Percent Effect": -14.48},
      {"smiles": "CC(C)CC(NC(=O)c1ccco1)c1nc2cccnc2n1C", "note": "(stereo not drawn)", "Percent Effect": -10.38},
      {"smiles": "Cc1cc(N2CCCC2Cn2nc(C)cc2C)n2ncnc2n1", "note": "(stereo not drawn)", "Percent Effect": 11.78},
      {"smiles": "O=C1CSc2ccccc2N1CC(=O)N1CCCCC1c1nccs1", "note": "(stereo not drawn)", "Percent Effect": 95.25},
      {"smiles": "COc1cccc(Cn2c(C3CCNCC3)cc3cccnc32)c1.Cl", "Percent Effect": 0.437},
      {"smiles": "CCN1CCC(c2nc3ccc(NC4CCC4)cn3n2)CC1.O=C(O)C(F)(F)F", "Percent Effect": 28.46},
      {"smiles": "Cc1ccc(N2CCN(c3ccccc3C)CC2C)nn1", "note": "(stereo not drawn)", "Percent Effect": 2.644},
      {"smiles": "CC(C)OCc1ncn2c1CN(Cc1cccs1)CCC2.O=C(O)C(F)(F)F", "Percent Effect": -1.604},
      {"smiles": "Cc1cc(C)n(CCCn2cncc2-c2ccc3c(c2)CC(C)N3C)n1.Cl", "note": "(stereo not drawn)", "Percent Effect": 79.43},
      {"smiles": "COc1cccc(CC2CCCN2Cc2nccn2C)c1", "note": "(stereo not drawn)", "Percent Effect": 0.2214},
      {"smiles": "Cl.NC1CCc2nc(-c3ccncc3)nc(Nc3cccc(F)c3)c2C1", "note": "(stereo not drawn)", "Percent Effect": 82.22},
      {"smiles": "c1cc(-c2ccc3c(c2)CCC32CCNCC2)ccn1", "Percent Effect": -56.04},
      {"smiles": "COc1ncc(-c2cc(-c3ccn(C)c3)nc(N)c2C#N)cn1", "Percent Effect": -43.44},
      {"smiles": "CC(=O)Nc1nc(C(=O)Nc2ccc(N3CCCCC3)nc2)cs1", "Percent Effect": 50.82},
      {"smiles": "Cc1noc([C@@H]2C[C@H]3OCC[C@H]3N(S(=O)(=O)c3cccnc3)C2)n1.O=C(O)C(F)(F)F", "Percent Effect": -33.58},
      {"smiles": "O=C(Cn1cccnc1=O)NC(Cc1ccsc1)c1ccccn1", "note": "(stereo not drawn)", "Percent Effect": 17.67},
      {"smiles": "COc1cccnc1-c1ccc(F)c2c1OC(CN)C2", "note": "(stereo not drawn)", "Percent Effect": -14.02},
      {"smiles": "CCn1ccc(NC(=O)CN2C(=O)C(C)(C)c3ccccc32)n1", "Percent Effect": -16.77},
      {"smiles": "c1ccc(-c2nc3c(c(NCCCn4cncn4)n2)CCNCC3)nc1", "Percent Effect": 8.8},
      {"smiles": "CC(=O)N1CC(=O)N(c2cnn(C)c2)CC12CCN(Cc1cccs1)C2.O=C(O)C(F)(F)F", "note": "(stereo not drawn)", "Percent Effect": -1.108},
      {"smiles": "CN1C(=O)CCN(C(=O)C2CCCCC2)c2ccccc21", "Percent Effect": -13.68},
      {"smiles": "CC(C)c1ccc(C(CN)N2CCc3sccc3C2)cc1", "note": "(stereo not drawn)", "Percent Effect": 92.4},
      {"smiles": "COc1ccc(NC(=O)N(CCO)Cc2ccsc2)c(OC)c1", "Percent Effect": -10.14},
      {"smiles": "COC1CCN(C(=O)CC2CCCC2)CC(=O)N(C)c2ccccc21", "note": "(stereo not drawn)", "Percent Effect": 27.7},
      {"smiles": "COc1ccc(-c2noc(CNC(C)Cn3cccn3)n2)c(OC)c1", "note": "(stereo not drawn)", "Percent Effect": -27.41},
      {"smiles": "Fc1cccc(Cl)c1CNCCOc1ccccn1", "Percent Effect": -12.87},
      {"smiles": "O=C(CN1CCCS1(=O)=O)Nc1ccc(OC(F)F)cc1", "Percent Effect": -14.39},
      {"smiles": "Cn1ccnc1CN1CC[C@H]2CO[C@H](CNc3ncccn3)[C@H]2C1.O=C(O)C(F)(F)F.O=C(O)C(F)(F)F.O=C(O)C(F)(F)F", "Percent Effect": -17.85},
      {"smiles": "CC(=O)Nc1ccc(OCc2noc(C(=O)N3CCCCCC3)n2)cc1", "Percent Effect": 51.07},
      {"smiles": "CCc1nccn1-c1cccc(C2CCCN2)n1.Cl.Cl", "note": "(stereo not drawn)", "Percent Effect": 8.16},
      {"smiles": "CSCCC1c2nc[nH]c2CCN1Cc1ccccc1C(F)(F)F", "note": "(stereo not drawn)", "Percent Effect": -11.51},
      {"smiles": "Cc1ccc(C(=O)N2CCC3(CC2)CN(c2ccccn2)CCO3)cc1.O=C(O)C(F)(F)F", "Percent Effect": -9.264},
      {"smiles": "N#Cc1ccc(NC2CCN(c3ncccn3)CC2)cc1Cl", "Percent Effect": -23.07},
      {"smiles": "CC1N(C)C(=O)COC12CCN(Cc1nccs1)CC2.O=C(O)C(F)(F)F", "note": "(stereo not drawn)", "Percent Effect": 2.077},
      {"smiles": "COCc1nc(N2CC[C@H](N(C)C)C2)c2cnn(C)c2n1", "Percent Effect": -4.11},
      {"smiles": "Cn1ccc(C(=O)N2CCCC(c3cc(O)n(C)n3)C2)n1", "note": "(stereo not drawn)", "Percent Effect": -7.619},
      {"smiles": "CC(C)c1nc(-c2ccnc(N3CCNCC3)n2)no1.Cl.Cl", "Percent Effect": -7.834},
      {"smiles": "CC(C)CC(NC(=O)c1ccco1)c1nnc2ccccn12", "note": "(stereo not drawn)", "Percent Effect": 66.07},
      {"smiles": "Cc1nc(CN2CCc3ncnc(C)c3CC2)cs1.O=C(O)C(F)(F)F", "Percent Effect": 2.444},
      {"smiles": "CC(Cn1cccn1)NCc1csc(-c2ccsc2)n1", "note": "(stereo not drawn)", "Percent Effect": 22.32},
      {"smiles": "Cc1oncc1C(=O)NCc1cc(=O)n2c(n1)CN(C(C)C)CCC2.O=C(O)C(F)(F)F", "Percent Effect": -32.5},
      {"smiles": "CCc1ccc(CN(CCN(C)C)Cc2ccc(C)s2)nc1", "Percent Effect": 88.98},
      {"smiles": "Cc1cnc(NC(=O)c2cccc(CN(C)Cc3ncccc3C)c2)s1", "Percent Effect": 62.95},
      {"smiles": "COCCN1CC[C@@H]2OC(COCC(=O)N3CCCC3)CC[C@@H]21.O=C(O)C(F)(F)F", "note": "(stereo partly drawn)", "Percent Effect": -19.46},
      {"smiles": "CC[C@@H]1N(Cc2cccnc2)CCC[C@]12CCC(=O)N2C.O=C(O)C(F)(F)F.O=C(O)C(F)(F)F", "Percent Effect": -6.56},
      {"smiles": "COc1ccc(CN2CCn3cccc3C2C)cc1F", "note": "(stereo not drawn)", "Percent Effect": 13.47},
      {"smiles": "Cc1ncc(CN2CCC(c3nc4cc(Cl)ccc4o3)CC2)s1", "Percent Effect": -15.08},
      {"smiles": "Cc1ccc(CN2CCC3(CC2)C(=O)Nc2ccccc23)s1.O=C(O)C(F)(F)F", "Percent Effect": 0.7618},
      {"smiles": "COCCN(Cc1ccccn1)Cc1sccc1C", "Percent Effect": -13.89},
      {"smiles": "Cc1cnn(CC2CCCN2Cc2nc(N)c3ccccc3n2)c1", "note": "(stereo not drawn)", "Percent Effect": 64.38},
      {"smiles": "COc1cccc(CN2CCCC2c2cncc(Nc3nncs3)n2)c1", "note": "(stereo not drawn)", "Percent Effect": 104.6},
      {"smiles": "O=C(c1ccccn1)N1CCCN(Cc2nnc(C3CC3)o2)CC1", "Percent Effect": 27.04}
    ]}
  ]
}
